{"source": "PubChem BioAssay AID504834", "about": "(National Center for Advancing Translational Sciences (NCATS), 2011)", "note": "Among all 320,000 compounds or so, about 22,000 (6.9%) were called active. Another 27% or so got no clear call; they are omitted. The list comes from a sample in which actives are over-represented; it also holds similar structures and randomly drawn compounds. A number with no mark means an inactive call. The call rests on the fitted dose curve; in most records, active means well fitted inhibition curve with a large enough effect; inconclusive means small, poorly fitted or top-dose-only effect, or another doubt; inactive means no such curve, though single readings can be large or run the other way. On the % scale 0 is the no-effect control and ±100 the full control effect; potency means the concentration at half of the fitted maximal effect."}
{"experiment": "Primary qHTS for delayed death inhibitors of the malarial parasite plastid, 96 hour incubation", "settings": "P. falciparum luciferase reporter growth; series mostly up to 28.7 µM; activity change, negative = inhibition: at the top concentration", "in_short": "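Readout is luminescence from an integrated firefly luciferase in P. falciparum. Red cells, 2% hematocrit and 0.05% parasitemia final, were cultured with compound through two parasite generations (96 hours) at 37 C, 5% CO2.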"}
{"smiles": "COc1ccc(OC)c(C(C)NC(=S)Nc2ccc(S(=O)(=O)Nc3ncccn3)cc2)c1", "note": "(stereo not given)", "activity change, negative = inhibition": "59.7%"}
{"smiles": "CCCCn1c(N)c(N(CCC(C)C)C(=O)COC(=O)c2cccnc2OCC)c(=O)[nH]c1=O", "activity change, negative = inhibition": "52.6%"}
{"smiles": "CC(C)Nc1ccc(-n2nc3ccccc3[n+]2[O-])cc1", "activity change, negative = inhibition": "-11.5%"}
{"smiles": "Cc1ccc(CSCCNC(=O)CN(c2ccc(F)cc2)S(C)(=O)=O)cc1", "activity change, negative = inhibition": "72.4%"}
{"smiles": "Oc1ccc(N=Nc2nccs2)c(O)c1", "Potency": "11.7 µM (active)"}
{"smiles": "O=C(N1CCOCC1)N(Cc1ccccc1)c1ccccn1", "activity change, negative = inhibition": "2.7%"}
{"smiles": "CCOc1cc(/C=C/c2nc3ccccc3c(=O)[nH]2)cc(Br)c1OC", "activity change, negative = inhibition": "-29.4%"}
{"smiles": "CCN(C(=O)COc1ccc(C(=O)c2ccccc2)cc1)c1ccccc1", "Potency": "11.7 µM (active)"}
{"smiles": "CCOC(=O)c1sc(NC(=O)CSc2ncccn2)c(C#N)c1C", "activity change, negative = inhibition": "-21.8%"}
{"smiles": "Nc1nnc(SCC(=O)NC2CCCc3ccccc32)s1", "note": "(stereo not given)", "activity change, negative = inhibition": "-8.49%"}
{"smiles": "Cc1cnc(NC(=O)CSc2nnc(C)s2)s1", "activity change, negative = inhibition": "-15.1%"}
{"smiles": "CCCS(=O)(=O)Nc1ccc(-c2cn3c(n2)SCC3)cc1", "activity change, negative = inhibition": "60.1%"}
{"smiles": "CCOC(=O)C1=NNC2(c3ccc(Cl)cc3)C(=O)N(c3cc(C)cc(C)c3)C(=O)C12", "note": "(stereo not given)", "activity change, negative = inhibition": "0%"}
{"smiles": "CCN1CCN(CCNC(=O)c2ccc3c(c2)NC(=O)/C(=C\\c2ccc(OC)c(OC)c2)S3)CC1", "activity change, negative = inhibition": "-26.6%"}
{"smiles": "CCOc1cccc2cc(C(=O)OCC(=O)Nc3c(C)cccc3CC)c(=O)oc12", "activity change, negative = inhibition": "5.09%"}
{"smiles": "COCCN1C(=O)C(=O)/C(=C(/O)c2ccc(S(=O)(=O)N3CCCCC3)cc2)C1c1ccc(OC)c(OC)c1", "note": "(stereo not given)", "Potency": "9.28 µM (active)"}
{"smiles": "O=C(CSCC(=O)Nc1cccc([N+](=O)[O-])c1)Nc1ccccc1", "activity change, negative = inhibition": "-2.07%"}
{"smiles": "COc1cc(C(=O)OCC(=O)N(CC(C)C)C2CCS(=O)(=O)C2)ccc1OCC(C)C", "note": "(stereo not given)", "activity change, negative = inhibition": "-6.25%"}
{"smiles": "CCOC(=O)CSc1ncc(-c2cccc(Cl)c2)cn1", "activity change, negative = inhibition": "51.5%"}
{"smiles": "CN(Cc1ccccc1)C(=O)CCc1ccccc1", "activity change, negative = inhibition": "96.1%"}
{"smiles": "CCCn1c(CCNc2nc(-c3ccc(OC)cc3)cs2)nc2ccccc21", "Potency": "11.7 µM (active)"}
{"smiles": "COc1ccc(S(=O)(=O)N2CCOCC2)cc1NC(=O)Cc1c(F)cccc1Cl", "activity change, negative = inhibition": "-12.3%"}
{"smiles": "O=C(CNC(=O)c1ccc2ccccc2c1)Nc1ncccc1O", "activity change, negative = inhibition": "127%"}
{"smiles": "CCOc1cc(C(=S)N2CCOCC2)ccc1O", "Potency": "13.1 µM (active)"}
{"smiles": "Cn1ccsc1=NC(=O)c1cc(S(=O)(=O)N2CCOCC2)ccc1Cl", "activity change, negative = inhibition": "-14.7%"}
{"smiles": "O=C(Nc1ccncc1)c1ccc([N+](=O)[O-])cc1Cl", "activity change, negative = inhibition": "38.2%"}
{"smiles": "CNc1nc(-c2ccccc2)cc(-c2ccccc2)n1", "activity change, negative = inhibition": "-21.4%"}
{"smiles": "O=C(NCCc1ccccc1)c1ccc2c(c1)N(Cc1ccccc1)CCS2", "activity change, negative = inhibition": "22.6%"}
{"smiles": "O=C(Nc1ccnn1C1CCN(C/C=C/c2ccc(F)cc2)CC1)C1CCCC1", "activity change, negative = inhibition": "34.7%"}
{"smiles": "O=C(Nc1ccc(S(=O)(=O)Nc2nccs2)cc1)c1cccc(S(=O)(=O)N2CCOCC2)c1", "Potency": "11.7 µM (active)"}
{"smiles": "CC1=NN(C(=O)CCCc2ccccc2)C(O)(C(F)(F)F)C1", "note": "(stereo not given)", "activity change, negative = inhibition": "-30.7%"}
{"smiles": "O=C(C1=C[C@H](c2coc3ccccc3c2=O)C[C@H](OCc2ccc(CO)cc2)O1)N1CCOCC1", "activity change, negative = inhibition": "-21.6%"}
{"smiles": "NS(=O)(=O)c1ccc(CCNC(=O)NC2CCCCC2)cc1", "activity change, negative = inhibition": "9.49%"}
{"smiles": "O=c1[nH]c(N2CCN(Cc3ccc4c(c3)OCO4)CC2)nc2c1CCCC2", "Potency": "7.38 µM (active)"}
{"smiles": "O=C(O)c1cnn2c(C(F)(F)F)cc(-c3ccccc3)nc12", "activity change, negative = inhibition": "0.482%"}
{"smiles": "Cc1ccc(S(=O)(=O)N2CCC3(CC2)OCCO3)c(C)c1", "activity change, negative = inhibition": "49%"}
{"smiles": "COc1ccc(CCNC(=O)C(=O)NCC2OCCN2S(=O)(=O)c2ccc(F)cc2)cc1OC", "note": "(stereo not given)", "activity change, negative = inhibition": "-24.7%"}
{"smiles": "COCCN(Cc1ccccc1)C(=O)Cc1ccc(S(=O)(=O)N2CCOCC2)s1", "Potency": "9.28 µM (active)"}
{"smiles": "C#CCOCCOCCOCCNc1nc(N2CCN(C(=O)[C@H](CCCCN)n3cc([C@@H](N)C(C)CC)nn3)CC2)nc(N2CCN(C(=O)[C@H](Cc3ccc(O)cc3)n3cc([C@@H](N)C(C)CC)nn3)CC2)n1", "note": "(stereo not given in full)", "activity change, negative = inhibition": "-11.3%"}
{"smiles": "Nc1cc(N2CCCCCC2)c2nonc2c1[N+](=O)[O-]", "activity change, negative = inhibition": "-10.3%"}
{"smiles": "COc1cc([N+](=O)[O-])cc([N+](=O)[O-])c1NC(=O)N1CCOCC1", "activity change, negative = inhibition": "-1.21%"}
{"smiles": "Cc1cccc(C)c1NC(=O)CN(C)C(=O)CCC(=O)c1ccccc1", "activity change, negative = inhibition": "-21%"}
{"smiles": "O=C(CCCN1C(=O)/C(=C/c2ccccc2)SC1=S)Nc1ccc(O)cc1", "activity change, negative = inhibition": "-3.08% [at 5.75 µM]"}
{"smiles": "O=C(CC(c1ccccc1)c1ccccc1)NCC(O)c1ccc([N+](=O)[O-])cc1", "note": "(stereo not given)", "activity change, negative = inhibition": "-27.2%"}
{"smiles": "O=C(NCCCc1ccccc1)C1CCC(=O)N(CCc2ccc(Cl)cc2)C1", "note": "(stereo not given)", "activity change, negative = inhibition": "-0.691%"}
{"smiles": "COc1ccc(OCCC(=O)c2ccc(OC)cc2)cc1", "activity change, negative = inhibition": "28.2%"}
{"smiles": "CCCN1CCn2c3c(c4cc(Br)ccc42)CCCC31", "note": "(stereo not given)", "Potency": "1.85 µM (active)"}
{"smiles": "CCOc1ccc(N/C(N)=N/c2nc(C)c(C)c(=O)[nH]2)cc1", "activity change, negative = inhibition": "-14.9%"}
{"smiles": "COc1ccc(C(=O)OCC(=O)NCCCc2ccccc2)cc1OC", "activity change, negative = inhibition": "9.81%"}
{"smiles": "Cc1cc(C)c2c(Cn3ccnc3)cc(=O)oc2c1", "activity change, negative = inhibition": "-21%"}
{"smiles": "CN(CC(=O)Nc1ccc(F)cc1)C(=O)c1ccc(-c2ccc(Cl)cc2)o1", "Potency": "2.33 µM (active)"}
{"smiles": "O=C(NCCc1nnc2ccc(SCC(=O)N3CCOCC3)nn12)c1ccccc1", "activity change, negative = inhibition": "41.2%"}
{"smiles": "Cc1ccc(S(=O)(=O)N2CCN(C(=O)N3CCOCC3)CC2)c(C)c1", "activity change, negative = inhibition": "0%"}
{"smiles": "CCc1ccc(NC(=O)NC(C)c2ccc3c(c2)OCO3)cc1", "note": "(stereo not given)", "activity change, negative = inhibition": "10.4%"}
{"smiles": "COc1ccc(Nc2ncnc3sc(-c4ccccc4)cc23)c(OC)c1", "activity change, negative = inhibition": "0%"}
{"smiles": "Cc1ccc(S(=O)(=O)Oc2ccc(/C=N/NC(=O)c3ccncc3)cc2)cc1", "activity change, negative = inhibition": "40.8%"}
{"smiles": "CC1Cc2ccccc2N1C(=O)CSc1nnc(-c2ccc(S(=O)(=O)N3CCCC3)cc2)n1C", "note": "(stereo not given)", "activity change, negative = inhibition": "-27.2%"}
{"smiles": "Cc1ccc(-c2ccc(=O)n(Cc3ccc(F)cc3Cl)n2)cc1", "activity change, negative = inhibition": "1.04%"}
{"smiles": "O=C(NCc1ccco1)/C(=C\\c1cccc([N+](=O)[O-])c1)NC(=O)c1ccco1", "activity change, negative = inhibition": "23.6%"}
{"smiles": "Cc1ccc(S(=O)(=O)N2CCOCC2)cc1C(=O)Nc1ccccc1N1CCCC1", "activity change, negative = inhibition": "-12.8%"}
{"smiles": "CC(C)Oc1ccc(S(=O)(=O)N2CCOCC2)cc1NC(=O)C1CCCC1", "Potency": "11.7 µM (active)"}
{"smiles": "COc1ccc2cc(C(=O)C3CCCN(C(=O)c4sc(C)nc4C)C3)ccc2c1", "note": "(stereo not given)", "Potency": "13.1 µM (active)"}
{"smiles": "CC(OC(=O)CN1C(=O)c2ccccc2C1=O)C(=O)c1ccccc1", "note": "(stereo not given)", "activity change, negative = inhibition": "13.1%"}
{"smiles": "CCS(=O)(=O)Nc1cc(C(=O)OC)ccc1C(=O)OC", "Potency": "10.4 µM (active)"}
{"smiles": "CCC(=O)Oc1cccc(C(=O)Nc2ccc(-c3nnc(-c4ccco4)o3)cc2)c1", "Potency": "10.4 µM (active)"}
